Shown are actives, neighbours in structure and some others; about 9.6% of the full set was active somewhere.
USP17 inh: inhibitors of human USP17 deubiquitinase; Ubiquitin carboxyl-terminal hydrolase 17-like protein 5 (Homo sapiens), A8MUK1; purified USP17, Ub-rhodamine cleavage fluorescence, 3 h; inhibition, % at 50 µM; hit rate 6.5% among 47,000; AID 1645855, 2021
Target sequence (A8MUK1 whole entry, looked up): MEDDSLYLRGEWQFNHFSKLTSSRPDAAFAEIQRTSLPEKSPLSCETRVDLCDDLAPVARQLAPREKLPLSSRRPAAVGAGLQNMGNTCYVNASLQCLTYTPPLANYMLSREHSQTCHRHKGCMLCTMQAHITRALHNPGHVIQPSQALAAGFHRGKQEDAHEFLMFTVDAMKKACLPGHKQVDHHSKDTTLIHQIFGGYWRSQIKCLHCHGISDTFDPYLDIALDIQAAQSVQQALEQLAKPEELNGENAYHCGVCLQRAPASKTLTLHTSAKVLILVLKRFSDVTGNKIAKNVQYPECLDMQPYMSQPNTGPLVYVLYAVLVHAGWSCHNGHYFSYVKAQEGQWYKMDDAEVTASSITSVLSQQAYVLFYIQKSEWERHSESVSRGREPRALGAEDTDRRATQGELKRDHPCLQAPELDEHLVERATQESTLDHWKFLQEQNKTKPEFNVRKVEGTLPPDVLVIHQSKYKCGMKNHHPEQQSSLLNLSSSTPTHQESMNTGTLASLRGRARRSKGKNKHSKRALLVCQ
USP30 block: inhibitors of human USP30 deubiquitinase; Ubiquitin carboxyl-terminal hydrolase 30 (Homo sapiens), Q70CQ3; purified USP30, Ub-rhodamine cleavage fluorescence; inhibition, % at 25 µM; hit rate 5.3% among 47,000; AID 1645860, 2021
The depositor's hits bear a star; nt = not tested or not shown. Rule as the data show it: active = inhibition above about 30%; inactive = the rest.

SMILES	USP17 inh	USP30 block
c1cncc(-c2cnc3sc(NCc4ccc5c(c4)OCO5)nn23)c1	61*	101*
Cc1ccc(C(=O)NCC(=O)Nc2nc3ccccc3[nH]2)c(C)c1	57*	-22
COc1cccc(-c2noc(-c3occc3Br)n2)c1	40*	4
COc1ccccc1NC(=O)Nc1nnc(CC(=O)N2CCOCC2)s1	-6	0
CCc1cc2c(cc1C(=O)CCN(C)C)OCCCO2	-7	6
CCCc1cc(C2CCCN2C(=O)c2cc(-c3ccccc3)on2)no1 (stereo not drawn)	9	20
CC1Oc2ccccc2C(=O)N(Cc2ccc([N+](=O)[O-])cc2)C1=O (stereo not drawn)	3	28
CC1CS(=O)(=O)N(c2ccc(C(=O)N3CCCc4ccccc43)cc2)C1=O (stereo not drawn)	6	6
CSc1ccccc1NC(=O)c1cn2c(n1)CCCC2	-11	-4
CCOc1cc(NC(=O)C2CC2)c(OCC)cc1NC(=O)c1cccs1	21	14
CC(C)N(Cc1cc(=O)[nH]c2ccccc12)C(=O)c1ccccc1	-3	-10
Cc1cc(=O)oc2c(C)c(OCC(=O)NCc3ccccn3)ccc12	-3	3
CC(C)(C)NC(=O)N1CCCN(C2CCN(Cc3ccccc3)C2=O)CC1 (stereo not drawn)	7	6
COc1ccc(-c2nc(-c3ccc(OC)cc3)c(S(=O)(=O)CC(=O)Nc3ccc(F)cc3)[nH]2)cc1	-2	30*
CN(C)c1ccc(CN2CCc3nc(-c4ccncc4)[nH]c(=O)c3C2)cc1	7	-12
O=C(Nc1ccc2c(c1)OCCO2)Nc1ccc2nc3n(c(=O)c2c1)CCCC3	32*	4
COc1ccc(CN2C=C(C(=O)Nc3ccccc3C)C(C)=NS2(=O)=O)cc1	-30	-133
Cc1cccc(N2CCCn3c2nc2c3c(=O)n(CCc3ccccc3)c(=O)n2C)c1	-4	15
Cc1cc(N2CCOCC2)nc2ccc(NC(=O)CCC(=O)NCc3ccc(F)cc3)cc12	4	-2
CCCS(=O)(=O)N1C[C@H]2C[C@H](C(=O)Nc3cccnc3)[C@@H](C1)O2	0	-6
COc1ccc(NC(=O)c2nnc(C(=O)NCCN3CCCCCC3)s2)cc1	46*	52*
Cc1onc(-c2ccccc2)c1CNC(=O)c1ccccc1C(=O)O	12	25
Cc1cc2nc(Oc3cccc(Cl)c3)c3ccccc3n2n1	62*	-3
CC(Sc1n[nH]c2nc3ccccc3n12)C(=O)Nc1ccc2c(c1)OCCO2 (stereo not drawn)	39*	-9
CC1(C)Cc2c(sc3nc(SCC(=O)NCCc4ccccc4)nc(N)c23)CO1	-1	10
SMILES	USP17 inh	USP30 block
Brc1ccc(Sc2cnns2)cc1	18	28
CC1(C)CCC23CC[C@]4(C)C(CCC5[C@@]6(C)CCC(=O)NC(C)(C)C6CC[C@]54C)C2C1OC3 (stereo partly drawn)	-14	-24
Cc1cc(C)cc(C(=O)N2CCN(S(=O)(=O)c3c(C)nn(C)c3C)CC2)c1	-4	7
Cc1ncc(-c2c[nH]c3ccccc23)o1	9	8
O=C(Cc1cccc(O)c1)N1CCn2c(nnc2C2CC2)C1	4	19
O=S1(=O)c2ccccc2NC(c2ccccc2F)N1Cc1ccccc1 (stereo not drawn)	7	-10
COC(=O)c1ccc(C(=O)OC)c(N2C(=O)CSCC2=O)c1	20	49*
Clc1ccc2oc(-c3cccs3)nc2c1	5	10
CCCN(Cc1cc2cc(C)ccc2[nH]c1=O)S(=O)(=O)c1ccccc1	11	2
COc1ccc(NC(=O)CN2CCCCCC2)c(OC)c1	-1	1
Cc1nc2ccccc2nc1SCC(=O)Nc1ccc2c(c1)OCO2	47*	66*
COc1ccc([C@H]2C[C@@H](O)[C@@H](O)[C@@H]2NC(=O)c2cc(C)on2)cc1	9	35*
COc1ccc(NC(=O)c2[nH]nc3c2CCc2ccccc2-3)c(OC)c1	15	-53
COc1c(O)c(C)c(C)c(O)c1OC (tested in a mixture with another compound)	29	15
c1cncc(-c2nc(Nc3ccc4c(c3)OCCCO4)c3ccccc3n2)c1	40*	-14
O=C(C1CCCCC1)N1CCC[C@@H]1Cn1nnc(-c2cccnc2)n1	17	19
O=C(Nc1ccc(F)cc1F)N1CCN(c2cc(-c3ccncc3)[nH]n2)CC1	nt	41*
COc1ccc(C(=O)CSc2nnc(-c3cc4ccccc4o3)n2C)cc1	13	2
CCOc1ccc(NC(=O)c2nc3c(=O)[nH]c4cc(C)ccc4n3n2)cc1	54*	-134
Clc1ccccc1C#CC(c1ccccc1Cl)c1ccnc2ncccc12 (stereo not drawn)	19	28
COc1ccccc1OCc1nc2c3c(C)c(C)oc3ncn2n1	-29	-89
Cc1cccc(C(=O)OCC(=O)Nc2ccc3[nH]c(=O)[nH]c3c2)c1C	40*	52*
N#Cc1cc2c(nc1SCC(=O)NCc1ccccc1)CCCC2	59*	20
O=C(c1cc2c(s1)CN(C1CC1)C2)N1CCN(c2ccccn2)CC1	40*	5
CCOc1ccc2oc(C(=O)OCC(=O)Nc3ccc4c(c3)OCO4)c(C)c2c1	27	-20
SMILES	USP17 inh	USP30 block
O=C(Nc1ccc(Cl)cc1Cl)c1ccn(COc2ccccc2F)n1	36*	45*
Cc1ccc(NC(=O)c2ccc3nn(CC(=O)Nc4ccc(F)cc4F)c(=O)n3c2)cc1	68*	10
COc1cnc(CSc2ccccc2)cc1OCC(=O)Nc1ccccc1	-1	-7
Cc1ccc(-c2nnn(CC(=O)N(c3ccccc3F)C(C(=O)NC3CCCC3)c3ccc(O)cc3)n2)cc1 (stereo not drawn)	7	20
Cc1ccc(-c2ccc(NCCN(C)C)nn2)cc1S(=O)(=O)N1CCCCC1	-10	4
Cc1ccn(-c2ccc(NC(=O)c3ccccc3Sc3ccccc3C#N)cc2)n1	50*	35*
CCCc1noc(-c2ccnc(-n3ncc(C(=O)N4CCCC4)c3C)c2)n1	1	-13
Cc1cc(NC(=O)Cn2c(=O)n(CCCCCC(=O)NCc3ccc4c(c3)OCO4)c(=O)c3sccc32)n[nH]1	26	21
CCNC(=O)c1cccc(NC(=O)c2cc(Cl)c3c(c2)OCO3)c1	0	-7
c1ccc2nc(-c3nc(-c4ccn5cnnc5c4)no3)ccc2c1	-6	-37
